The results in this text go back to the supplement of paper PMC11417369.

Over roughly 25,000 sequences, “ln(normalized median fluorescence intensity)” has its median near 7.1; the highest 2% begin near 10. This is one part of a sample in which the highest values are shown more often than they occur.

In this experiment the test system is PfSIP2 AP2 domain 1 (GST-tagged). The experiment can be described thus: gcPBM binding intensity (ln(normalized median fluorescence intensity)); higher = stronger DNA binding. The method, boiled down: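 DNA-binding domains from P. falciparum, fused to GST and produced in E. coli, were put on an Agilent 4 × 180k double-stranded probe array for 1 h in 1× PBS holding 1% milk, 0.2 mg/ml BSA, 0.5% salmon testes DNA and 0.03% Triton X-100. Probes were primer-extended, 36 bp long and drawn from intergenic genomic regions, with negative controls included. After Alexa488 anti-GST antibody detection and a 488 nm scan, binding intensity was set as the highest Masliner-normalised natural-log median intensity across replicate spots of either probe orientation.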
Regarding “ATAATAATAAAGTGAACACACACATATAATATATAT [CACACA_site9378]”, the “gcPBM binding intensity (ln)” value was 7.19.
The figure for “AAACAAAAAATATATACACACTAAACATAAAAAAAA [CACACA_site4185]” is 6.86; for TTTAAAATACAGAAGGTGCATTTAACATATTTGTAT it is 10.6.
With “ATATATTATATATATTTTAAGTAATTTGCAAAAAAT [GTGCAC_negctrl_site361]”, the “gcPBM binding intensity (ln)” value worked out at 7.01.
To “ATATAAATGATATGTACACACATTTATATATATAAA [CACACA_site3475]” belongs 7.04; to “TTTTTATGGACTATGGTGCATTATATATAAATGAAA [GTGCAC_site9557]”, 10.6; to CTTTTAGAATAATCAGTGCAAAAAAAAAAAAAAAAA, 8.42.
To “TATGTGTATTTATTTGCATGTTGGTTGTATTTTTTC [TGCATGCA_site479]” belongs 6.93; to “TATGTATGTTAGTGTGCACACATAAATATTATATAT [CACACA_site9121]”, 9.26.
The figure for “TATATATATATGTGCACACATAAAGATATTATTTTT [CACACA_site3733]” is 9.51.
As for TATTATTATTTTATGGTGCAAAAAAAAAAAAAAAAA, the “gcPBM binding intensity (ln)” value came out at 10.6.
The figure for TATATATATATATATGTGCACATTTTATTAAAATGT is 9.6; for “TGTTGTATATCTCTATATAGCTATATTGTATATATA [TGCATGCA_negctrl_site323]” it is 6.97.
Consider “ATATATTTTATATAGTGTACTTTAATTTTTTTTTTT [XGTACX_site5550]”, for which the “gcPBM binding intensity (ln)” value is 6.83.
The figure for “AAAATTATACACACACGTACATATAAATAGAAATAT [XGTACX_site1753]” is 7.12; for TACATCATCTATAAGGTGCATTTTAGTTCTATTAAA it is 10.8; for TTTCTTTTTAAATAGGTGCATATTTTTATAAATATA it is 11.
As to TTTTTGTTCTATATGGTGCATGTTTATATTCGTATT, the “gcPBM binding intensity (ln)” value came to 10.3.
To “TCATTTTAATTAAAAGTGCAAAAAATAATATAACTA [GTGCAC_site9968]” belongs 8.31; to TTCATATTCGATAAAGTGCATTAATTTTATTTATCA, 8.36; to “TTTGTGTTTATAAATTGTACAAAGGTGCAAGAAGAA [XGTACX_site2159]”, 11.2.
To “CAAAATTAATAAGTCACACACACATCTATAATATAT [CACACA_site6519]” belongs 6.78; to “TAATAAAAAAAGTGCACACACATAATATATATATAT [CACACA_site3340]”, 10.4; to “ATTTATTTATTTAGCTGTACATTTATACAGAACGAT [XGTACX_site3336]”, 7.
To “GTACATTGTAAGGATGGAAAAGCTAAACATTATAAT [XGTACX_negctrl_site339]” belongs 6.99.
In the case of “CACATATACAAAAAGAAATGTTTAGTTGAAAATTAA [CACACA_negctrl_site1407]”, the “gcPBM binding intensity (ln)” value came out at 6.67.
To “ATCTTAACTCTATGCACACATAAAAGTATATAAATA [CACACA_site2256]” belongs 7.7; to “AATATTTTAAGGCACACACACAAAAAAAAAAAAAAA [CACACA_site2890]”, 7.22.
The figure for “CCATTTTAAATATGCACACAGATGCACTAACCCATT [CACACA_site1883]” is 10.7; for “AAAATTAGATTATGCACACACACTTAAAAATAATAA [CACACA_site1975]” it is 8.5; for “TTTATTTGTTCATGCGTGCACTTGATAACAATGTAC [GTGCAC_site9561]” it is 9.9.
As for “ATTTAAAAAAGAAAGGTGCATTTCAATAATGTAAAA [GTGCAC_site9585]”, the “gcPBM binding intensity (ln)” value stood at 11.
The figure for “AATAATAAAAAAAGTGCACACACATAATATATATAT [CACACA_site9100]” is 10.6; for “ACATTAAAAAATTGTTTGCACTATATAAAATATTAA [GTGCAC_site9728]” it is 8.2.
In the case of “AAAAAAAAAAGAAACACACACATTTGTCTATAATAT [CACACA_site7063]”, the “gcPBM binding intensity (ln)” value worked out at 6.8.
To “AATAGAACAAATAAAACACACACATATATATATATA [CACACA_site8893]” belongs 9.42; to “ACATATATGTATAATACACACACTAATATATAATTG [CACACA_site1966]”, 7.15.
To “ATGGGGAATAATGAATGTACACAAATAAAAAGTTGG [XGTACX_site4015]” belongs 7.13; to “ATAAAAAAAAAATAATGTACTTATATATATATATAT [XGTACX_site8282]”, 9.32.
To “AACTGTACAATTTTTGTGCACAATAATTATTAATAT [GTGCAC_site9462]” belongs 8.74; to “TTTATATTTTTTTTTGCACACTTTAAAAAAATATAT [CACACA_site1146]”, 7.4.
Consider GTTATATTTAAAATAGTGCAATAAAAATAATAATAT, for which the “gcPBM binding intensity (ln)” value came to 8.42.
To “TTTTATTATATGGAGGTGCATATATAATAATATAAT [GTGCAC_site9477]” belongs 11; to “AATGTGCAAACAAACTGTACTTTTTTTTTTTTTTTT [XGTACX_site928]”, 7.84; to “ACCTATATAAGTTATACACACAAATATAGATATATA [CACACA_site7356]”, 7.06.
The figure for “ACAAAATAAACCACGTGTACAAATTTATAATGTGTA [XGTACX_site1153]” is 7.21.
To “TTTATATACACACAGAAGAACAGAAATATTATATAT [TGCATGCA_negctrl_site483]” belongs 7.2; to “ATCAAAATTGTCATTACACACCTTTATTTTTATAAT [CACACA_site5071]”, 7.12.
On to “TTTATATTTATCCAAAGTACTTTTTAAAAACATACC [XGTACX_site4518]”, for which the “gcPBM binding intensity (ln)” value turned out to be 7.36.
To TTTTTTTTTTTTCACGTGCACTATACATATAAGTAA belongs 10.5; to “TTTTTTTTTTTTTTATGTACACATCTAAAAAAAAGG [XGTACX_site2067]”, 7.43.
To “AATATAATATATTGCACACAAAAAGTGAATTATTCT [CACACA_site1684]” belongs 7.12; to “TAAATATATATATATAGTACAATATAATTATGATAT [XGTACX_site258]”, 7.24; to “TATATATATATATATACATGCATATTTTTTATTTTT [TGCATGCA_site464]”, 9.67.
To “GTTAGGATAGATTAGACATGCACATAAATGCACTTC [TGCATGCA_site561]” belongs 11; to “TATAAGAGGATATATACACACAAAAATATGTACAGT [CACACA_site6885]”, 7.07; to “TTGATTACACTGAAGTGTACATATATATATATATAT [XGTACX_site3532]”, 9.07.
For “TATACAATATAAAATACACACGCACCCAAAAAAAAA [CACACA_site9174]”, the “gcPBM binding intensity (ln)” value came out at 10.4.
Regarding “ATATATGACTAATAAAGTACATACTTCATATAATTA [XGTACX_site6699]”, the “gcPBM binding intensity (ln)” value was found to be 7.06.
For “ATATATTTTTTTTTTTGTACGTATATTTATATAATT [XGTACX_site8719]”, the “gcPBM binding intensity (ln)” value is 7.1.
To “TATATAATCGAGTGCACACACAAAAAAAAAGTGAAC [CACACA_site1483]” belongs 10.8; to “TAAAAAAAAACATGTGCACACGTTTTATCTACATAA [CACACA_site2336]”, 8.79.
To “CCAGTGTGCACCTTGCGTACATATTAAATTAATTAA [XGTACX_site3729]” belongs 12.2.
To “TTTTTAATTTTATATACACACATAAAATATATGAAG [CACACA_site3145]” belongs 7.01; to “AAGATAAAATTATGCACACATACGAATAATTTTAAA [CACACA_site1705]”, 7.24; to “AAGATAATTACGCACACACACACACGCCCACAACTA [CACACA_site7255]”, 7.34.
On to “AGCATTTTTCATTTTGCACACATGTTTTATGTGTAT [CACACA_site3454]”, for which the “gcPBM binding intensity (ln)” value came out at 7.11.
In the case of ATATATAAAAATTAGGTGCATTAAATTAAAATATAT, the “gcPBM binding intensity (ln)” value is 10.3.
The figure for “TGTACGAGTCGTAGAGTGCAGTCTGGAGAAAAGTAC [GTGCAC_site9683]” is 8.91.
In the case of “TTTTTTTTTAAGTTTGCACACATGGAAGACAAAAAT [CACACA_site2505]”, the “gcPBM binding intensity (ln)” value came out at 7.96.
To “TATAAATATCTGTATGCACACATTTTTTTTGGAAAA [CACACA_site4734]” belongs 8.04.
The figure for “TAAGAAATAAATAGTACACACATAGACACCCACCGA [CACACA_site1516]” is 7.3.
For the sequence “TCTGTAAATACGTGCACACACAAATCACAAATGTGA [CACACA_site330]”, the “gcPBM binding intensity (ln)” value was determined as 9.89.
The figure for “ATTATATATATATTATGTACATATATTGAAGTGGAT [XGTACX_site5916]” is 7.56; for AAATTAAAGATAAAAGTGCAAAATTATAAATTTATT it is 7.97; for “ATTTTTTTTTTTTTATGTACATATTAAAAAAAATAT [XGTACX_site1829]” it is 7.01.
To “GAATTATAAATTATAGTGCATAAAATTATGGCATAA [GTGCAC_site9938]” belongs 8.52; to “AATATATCCTATTCGAACAAAAATACATGCACATAT [CACACA_negctrl_site1058]”, 9.28; to “AAATATATTTTACATTGTACATGAATAAACTATAAA [XGTACX_site2080]”, 7.05.
To “AAAAAAAAAAAGAACACACACAGTGCACATTCGGTG [CACACA_site788]” belongs 10.3; to “TTAAAAGTTATGGATACACACATATAAATATAGATT [CACACA_site7175]”, 6.77; to “CATATTCCCCCCCACACACACACACCCATACATACC [CACACA_site2303]”, 10.2.
In the case of “TATATATATATATGGGTGCATTTTTTTGTCCATGTA [GTGCAC_site9868]”, the “gcPBM binding intensity (ln)” value worked out at 10.7.
The figure for “TTATACAGATATTTAACACACATTTTATAAAGTGCC [CACACA_site4851]” is 6.87; for “TTATTTACTTATTGCACACATATAAAATATATTTAT [CACACA_site3101]” it is 7.74.
To “AATCAAAGCCCACATACACACACATATATATATATA [CACACA_site7987]” belongs 9.39; to “GTATATAATTTATGTGCACACACTCCTATTTTTAGC [CACACA_site49]”, 8.89.
The figure for “TGAACACACGAGCACACACACACATCTATATTTATA [CACACA_site6607]” is 7.22; for “TTTTAAATTTTTTAAAGTACACGTCGAAAAGGTATA [XGTACX_site76]” it is 7.93.
For the sequence “AAAATAAAAAATTAATGTACTTAGAATTGTCACTAA [XGTACX_site1346]”, the “gcPBM binding intensity (ln)” value stood at 6.79.
The figure for “GATTTTTAAAATATCACACATAAAAAAAAAAAAAAA [CACACA_site5516]” is 6.96.
For “TATGTACAGACATATACACACCTCTATAATCTATAT [CACACA_site6482]”, the “gcPBM binding intensity (ln)” value was 7.09.
